HCV inhibitor: blocks hepatitis C virus | AID 651820 | Potency, µM (top dose mostly 41.8 µM), hits mostly inhibitors | Huh7.5.1 HCVcc-Cre infection, luciferase reporter, 44 h | actives 3.4% (n = 340,000); active means well fitted inhibition curve with a large enough effect; inconclusive means small, poorly fitted or top-dose-only effect, or another doubt; inactive means no such curve, though single readings can be large or run the other way
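Compounds are dispensed onto cells plated 4 h earlier at 1,000 per well, with HCVcc-Cre virus (about 0.5 moi) added next. Following 44 h of culture, luminescent signal is measured for 15 sec after 15 min with substrate at room temperature.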
HCMV antiviral: blocks human cytomegalovirus replication. AID 1259415. actives 4.5% (n = 410,000). HFF cells, HCMV-luciferase reporter, 72 h; stronger effect = lower value. activity change, negative = inhibition, % at 57.5 µM; in the data active means activity change below about -60%; inconclusive means no clear call, values can overlap the other calls; inactive means above about -39%
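Two-dose cell screen: HFF monolayers treated with compounds and infected with luciferase-expressing HCMV at 1 PFU/cell, 72 h at 37C, then lysed for luciferase measurement.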
Marburg entry inh: inhibitors of Marburg virus binding or cell entry | Marburg virus pseudotyped entry inhibition, cell reporter | Potency, µM (highest dose often 37.8 µM), hits mostly inhibitors | actives 1.8% (n = 300,000) | AID 540276; calls by dose curve; tested in HEK293 cells
LASV entry inh: Lassa virus entry inhibition | Lassa virus pseudotype entry inhibition, cell reporter | Potency, µM (titrated, usually from 37.9 µM), most hits filed as inhibitors | actives 1.2% (n = 300,000) | AID 540256; calls by dose curve; tested in HEK293 cells; further: nearly all actives have a fitted effect of over 50% in size
FMDV antiviral: blocks foot and mouth disease virus; Potency, µM (highest dose often 57.9 µM), actives largely listed as inhibitors; FMDV antiviral cell-based qHTS; actives 1.2% (n = 410,000); calls by dose curve; tested in HEK293T cells; further: read-out not given here; nearly all actives have a fitted effect of over 45% in size
Of the large screens only hits and unclear results are named; the others gave an inactive call. A selection: hits, their analogues and other compounds. The true share with any hit is near 7.9%.

O=C(N/N=C/c1sc2ccccc2c1O)c1cccc2ccccc12	HCV inhibitor 1.8µM, HCMV antiviral -104, Marburg entry inh 14µM, LASV entry inh inconclusive
CC(C)[C@H](N)c1nnc(SC/C=C/c2ccccc2)o1	none
CCOC(=O)C(C(=O)OCC)C(Nc1ccc(Br)cc1)c1ccccc1 (configuration not stated)	FMDV antiviral 13µM
Cc1ccc(Nc2nc(N/N=C/c3c[nH]c4ccccc34)nc(N3CCOCC3)n2)cc1	HCV inhibitor inconclusive, Marburg entry inh 0.21µM, LASV entry inh 15µM, FMDV antiviral inconclusive
Cc1cc(SCc2ccc(C(F)(F)F)cc2)nc(=O)[nH]1	HCMV antiviral active (no result: Marburg entry inh, LASV entry inh)
COc1ccccc1NC(=O)COC(=O)C1=NN(c2ccccc2)C(=O)CC1	none
COc1cc(C2C=C(C(=O)O)Nc3ncnn32)ccc1O (configuration not stated)	none (no result: HCV inhibitor)
O=S(=O)(NCCc1csc2nc(-c3ccccc3)nn12)c1cccs1	none (no result: HCV inhibitor, Marburg entry inh)
Cc1cc(C)cc(NC(=O)C(=O)NCC(c2ccc3c(c2)OCO3)N2CCN(C)CC2)c1 (configuration not stated)	LASV entry inh inconclusive (no result: HCV inhibitor, Marburg entry inh)
CCC(C)(C)c1ccc(Oc2cccc(C(=O)O)c2)cc1	none
COc1cccc(NC(=O)COC(=O)CNC(=O)C2CCCCC2)c1	none (no result: Marburg entry inh, LASV entry inh)
CCCCCOC(=O)C1=C(C)Nc2ncnn2C1c1cccs1 (configuration not stated)	HCV inhibitor inconclusive, Marburg entry inh inconclusive, LASV entry inh 21µM, FMDV antiviral inconclusive
CCOc1ccc(N(CC(=O)Nc2ccccc2CC)S(=O)(=O)c2c(C)noc2C)cc1	HCMV antiviral -91, Marburg entry inh inconclusive (no result: HCV inhibitor)
CC(C)[C@H]1COCCS(=O)(=O)N1Cc1ccccc1-c1ccc(C(C)(C)C)cc1	FMDV antiviral inconclusive (no result: Marburg entry inh, LASV entry inh)
CCC(C)SCc1nc2ccccc2[nH]1 (configuration not stated)	HCMV antiviral -63
Cc1noc(C)c1-c1nccc(NC2CC2)n1	none (no result: HCV inhibitor, HCMV antiviral, Marburg entry inh, LASV entry inh)
COc1cccc(-c2cc(C(=O)Nc3c(C)n(C)n(-c4ccccc4)c3=O)no2)c1	HCV inhibitor inconclusive, HCMV antiviral -108, Marburg entry inh inconclusive
COC(=O)C1CCN(C(=O)C2CCCCC2)CC1	HCV inhibitor 5µM
CCOc1ccc(CCNC(=O)c2cc3c(-c4ccccc4F)nn(C)c3s2)cc1OCC	HCMV antiviral -65, Marburg entry inh inconclusive, LASV entry inh inconclusive, FMDV antiviral inconclusive (no result: HCV inhibitor)
CCOC(=O)C1=CN(Cc2cccc(F)c2)S(=O)(=O)N(CC)C1c1ccccc1 (configuration not stated)	HCV inhibitor 0.562µM (no result: Marburg entry inh, LASV entry inh)
CCOc1cc(Br)c(C(=O)O)cc1OCC	none
Cc1ccc(OCCOC(=O)c2cccc(S(=O)(=O)N3CC(C)OC(C)C3)c2)cc1 (configuration not stated)	HCV inhibitor 11µM, FMDV antiviral inconclusive (no result: Marburg entry inh, LASV entry inh)
COc1ccc(NC(=O)N2CCCC3(CCN(C(=O)c4cnccn4)CC3)C2)cc1	none (no result: HCV inhibitor, HCMV antiviral, Marburg entry inh, LASV entry inh)
O=C(NCc1ccccn1)c1cnn(-c2nccc(-c3cc4ccccc4o3)n2)c1C1CC1	none (no result: HCV inhibitor, HCMV antiviral, Marburg entry inh, LASV entry inh)
Nc1ccc2nc(-c3cc(Cl)c(N)c(Cl)c3)[nH]c2c1	HCV inhibitor 11µM, Marburg entry inh inconclusive
CCN(C(=O)c1sc2nc3n(c(=O)c2c1C)CCCC3)c1ccccc1F	none (no result: HCV inhibitor, Marburg entry inh)
O=C(Cn1cc(S(=O)(=O)Cc2ccc(F)cc2)c2ccccc21)NCc1ccccc1	none (no result: HCV inhibitor, Marburg entry inh)
CC(C)c1cc(C(N)=O)c(NC(=O)c2cccc(COc3ccc(Cl)cc3)c2)s1	HCV inhibitor inconclusive, Marburg entry inh 3.2µM, LASV entry inh inconclusive
C=CCN(CC=C)CC(=O)Nc1cccc(Oc2cnccn2)c1	none
CCc1nc2ccc(C(=O)NCCN3CCOCC3)cn2c1N(C)Cc1ccc(OC)cc1	none (no result: HCV inhibitor, Marburg entry inh, LASV entry inh)
COc1ccc(Oc2cn[nH]c2-c2ccc(O)cc2O)cc1	Marburg entry inh inconclusive, LASV entry inh inconclusive, FMDV antiviral inconclusive
CC(CCN1CCCc2nc(C)c(C)cc21)=NO[C@@H](C)CN1CCCCc2nc(C)c(C)cc21	none (no result: HCV inhibitor, HCMV antiviral, LASV entry inh, FMDV antiviral)
N#Cc1c(-c2ccccc2)cc(C2CC2)nc1N	HCV inhibitor inconclusive, Marburg entry inh inconclusive
CC1(Cc2ccc(C(F)(F)F)o2)C(=O)Nc2cc(-c3ccc(F)cc3F)ccc21 (configuration not stated)	HCMV antiviral -99.7, FMDV antiviral inconclusive (no result: HCV inhibitor, Marburg entry inh, LASV entry inh)
CCc1ccc2ncc3c(-c4ccc(F)cc4)nn(CC(=O)NC4CCCCC4)c3c2c1	none (no result: HCV inhibitor, Marburg entry inh)
Cc1nc2c(o1)CCc1ccccc1[C@H]2O	none (no result: HCV inhibitor, HCMV antiviral, LASV entry inh, FMDV antiviral)
Cc1cc(C)n(Cc2cc(C(=O)O)c3ccccc3n2)n1	none
N#Cc1ccccc1Cn1c(=O)n(CCCCC(=O)NCc2ccc3c(c2)OCO3)c(=O)c2ccccc21	none (no result: HCV inhibitor)
Cc1ccc(S(=O)(=O)N2C[C@H]3C(=O)C[C@@H](c4ccccc4)N(S(=O)(=O)c4ccc(C)cc4)[C@H]3C[C@H]2c2ccc(Cl)cc2)cc1	HCMV antiviral -85 (no result: HCV inhibitor, Marburg entry inh, LASV entry inh)
COCCNC(=O)c1cc(-c2ccc(-c3ccccc3)cc2)nc2ccccc12	HCV inhibitor 10µM, HCMV antiviral -77, Marburg entry inh inconclusive, LASV entry inh inconclusive
C=CCOc1ccc(CN(C)C(=O)CNC(=O)c2ccc(-c3ccccc3)cc2)cc1	HCV inhibitor 11µM, HCMV antiviral -81, Marburg entry inh inconclusive, LASV entry inh inconclusive, FMDV antiviral 13µM
COC(=O)CC=C[C@@H](C)[C@@H](C=NO[C@H](C)c1cn([C@@H]2COC[C@@H]2O)nn1)N[S+](=O)([O-])c1ccc(C)cc1	none (no result: HCV inhibitor, HCMV antiviral, LASV entry inh, FMDV antiviral)
CN1CCN(c2nc(-c3ccccc3O)nc3ccccc23)CC1	HCV inhibitor inconclusive
CN(C)c1cccc(C(=O)OCCNC(=O)c2cccc(S(=O)(=O)N3CCOCC3)c2)c1	HCV inhibitor 10µM (no result: Marburg entry inh, LASV entry inh)
